Activity calls are given as the source filed them.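 How the source made its calls, unless noted: active means fluorescence slope after compound addition differing from the mean of all screened samples at 99.7% confidence, in either direction; inactive means the rest.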
target: Voltage-gated potassium channel subunit beta-2 (Rattus norvegicus) (UniProt P62483); test: KvBeta positive modulators, primary screen, biochemical, NADPH fluorescence (AID 623;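 active means NADPH fluorescence slope more negative than the mean of all samples by about 3 SD, 99.7% confidence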;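 further: fluorescence intensity change per second fitted from 20 to 320 s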); settings: Recombinant KvBeta, NADPH fluorescence decrease slope, 10 min; at 10 µM; active compounds read low
Sequence (P62483 whole entry, looked up): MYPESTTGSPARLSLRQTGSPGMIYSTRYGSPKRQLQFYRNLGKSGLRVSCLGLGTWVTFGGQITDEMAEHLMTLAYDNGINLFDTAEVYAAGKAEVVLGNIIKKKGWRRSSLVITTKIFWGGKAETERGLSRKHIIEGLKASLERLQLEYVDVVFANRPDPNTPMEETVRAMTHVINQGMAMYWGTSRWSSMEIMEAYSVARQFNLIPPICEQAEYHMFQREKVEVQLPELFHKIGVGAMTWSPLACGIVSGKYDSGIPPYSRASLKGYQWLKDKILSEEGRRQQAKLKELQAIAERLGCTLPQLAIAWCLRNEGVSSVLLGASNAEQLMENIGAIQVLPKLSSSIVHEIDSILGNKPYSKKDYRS

NADPH fluorescence slope, inactive:
O=C(NC1CCCc2ccccc21)C1CCN(c2nnc(-n3cccc3)s2)CC1 (stereo not given) -3e-05
c1ccc(Oc2ccc(-n3cnnn3)cc2)cc1 9.8e-07
COc1ccc(C)cc1NC(=O)CN(Cc1nnc(-c2ccc(Cl)cc2)o1)C1CCCC1 2.2e-05
O=C(NCCN1C(=O)C2C3C=CC(C3)C2C1=O)N1CCCCC1 (stereo not given) -3.7e-05
CCOc1ccc(N2CC(C(=O)Nc3cccc(C)c3C)CC2=O)cc1 (stereo not given) -1.8e-05
CCOC(=O)c1c(C)[nH]c(C(=O)Cn2c(=O)oc3ccccc32)c1C -6.3e-06
COc1cccc(-n2ccnc2SCC(=O)N2CCc3ccccc32)c1 -1e-05
Cc1[nH]c2ccccc2c1Cc1nnc(SCC(=O)NCc2ccco2)o1 1.9e-05
CCN(CC)CCCNC(=O)c1cn(C)c2ccc(S(=O)(=O)N(C)C)cc2c1=O -3.7e-05
CC(=O)NCC(=O)N(Cc1ccco1)C1(C(=O)NC2CCCCC2)CCCCC1 -4.2e-05
COc1ccc(NC(=O)C2CCCN(S(=O)(=O)c3cccc4cccnc34)C2)cc1OC (stereo not given) 8e-06
O=c1[nH]c(CN2CCN(Cc3ccccc3)CC2)nc2sc3c(c12)CCC3 -3e-05
O=C(CC1CCS(=O)(=O)C1)Nc1ccc[nH]c1=O (stereo not given) -6.4e-05
CCOC(=O)N1CCN(C(=O)CSc2nnc(COc3ccccc3)o2)CC1 1.8e-05
CC(C)OC(=O)CSc1nnc(-c2ccc(C(C)(C)C)cc2)n1N -3.9e-05
CCCCn1c(=O)[nH]c(=O)c2c1nc(-c1ccncc1)n2CCOC -4.3e-05
O=C(NCCC1=CCCCC1)c1cc2c(s1)CS(=O)(=O)C2 -0.000138
COc1ccc(N2C(=O)CC(N3CCN(c4ccccc4F)CC3)C2=O)cc1 (stereo not given) -2.3e-05
CCCN1CC23C=CC(O2)C(C(=O)O)C3C1=O (stereo not given) -8.6e-07
CCN(CCCNC(=O)COc1cc(=O)n(CC)c2ccccc12)c1ccccc1 -4e-05
CN(CC(=O)N1CCCc2c1c(=O)oc1ccc(O)cc21)Cc1ccccc1 -4.5e-05
COc1ccc2[nH]c(=O)c(CNC3CCCCC3)cc2c1 -3.4e-05
CC(=O)N1CCN=C1SCc1c(F)cccc1Cl 1.8e-05
CN(CCCNC(=O)c1cn(C)c2ccc(S(=O)(=O)N(C)C)cc2c1=O)c1ccccc1 -7.6e-06
Cc1nc2ccc(S(=O)(=O)NCC(=O)N3CCCCC3)cc2s1 -4.1e-05
O=C1CC(C(=O)Nc2ccc(Br)cc2)C2(CCCC2)O1 (stereo not given) -3e-05
CCN(C(=O)c1cc(Cl)ccc1OC)c1ccccc1 -4.1e-05
Fc1cccc(Nc2cc(-n3cccn3)ncn2)c1 -7.2e-05
O=C(COc1ccccc1F)NC1CC1 -4.8e-05
CC(=O)c1ccc(NC2OC(C)C(O)C(O)C2O)cc1 (stereo not given) -8.6e-06
COc1ccc(N2CCN(C(c3cccs3)c3nnnn3C3CCCC3)CC2)cc1 (stereo not given) -1.5e-08
C=CCOc1nc2c(c(=O)n(C)c(=O)n2C)n1C -4.9e-05
COc1ccccc1NC(=O)c1ccc(COc2ccccc2OC)o1 2.4e-05
CCOc1ccc(N(CC(=O)NCc2cccc(OC)c2)S(=O)(=O)c2c(C)noc2C)cc1 1.6e-05
CCCCN(C)C(=O)c1ccc(CS(=O)(=O)c2ccccc2C)o1 -1.2e-05
CC(C)Cc1nc(S(=O)(=O)c2ccc(Cl)cc2)c(N2CCOCC2)o1 -4.1e-05
O=C(Cn1nnc(-c2ccc(CN3CCOCC3)cc2)n1)NC1CCCCC1 -4.1e-05
CC(=O)Nc1nc(=S)ss1 -2.6e-05
O=C(NCc1cccnc1)c1ccc2c(c1)OCO2 3.1e-05
O=C1C(c2ccncc2)=C(O)c2ccccc21 -1.1e-05

target: Alpha-2C adrenergic receptor (Homo sapiens) (UniProt P18825); test: modulators of alpha2C/GIRK thallium flux, primary screen, cell-based, HEK293 alpha2C/GIRK1/2 (AID 624); settings: thallium flux BTC fluorescence, at 10 µM, actives lie on both sides;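 further: slope of fluorescence ratio to pre-addition baseline per second over 15 to 24 s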
Sequence (P18825 whole entry, looked up): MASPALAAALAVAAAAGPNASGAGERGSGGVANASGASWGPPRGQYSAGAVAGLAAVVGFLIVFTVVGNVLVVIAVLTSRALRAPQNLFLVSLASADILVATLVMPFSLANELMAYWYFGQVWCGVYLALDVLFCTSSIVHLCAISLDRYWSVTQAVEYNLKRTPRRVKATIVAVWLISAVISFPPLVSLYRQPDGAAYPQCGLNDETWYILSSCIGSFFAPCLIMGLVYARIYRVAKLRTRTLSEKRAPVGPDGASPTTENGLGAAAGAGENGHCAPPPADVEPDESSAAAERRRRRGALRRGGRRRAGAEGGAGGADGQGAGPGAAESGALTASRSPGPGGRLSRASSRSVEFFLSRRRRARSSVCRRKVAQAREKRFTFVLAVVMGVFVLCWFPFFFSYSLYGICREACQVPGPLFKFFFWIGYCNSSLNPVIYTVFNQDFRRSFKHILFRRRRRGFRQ

slope, inactive:
O=C(NC1CCCc2ccccc21)C1CCN(c2nnc(-n3cccc3)s2)CC1 (stereo not given) 0.00726
c1ccc(Oc2ccc(-n3cnnn3)cc2)cc1 0.00429
COc1ccc(C)cc1NC(=O)CN(Cc1nnc(-c2ccc(Cl)cc2)o1)C1CCCC1 0.00634
O=C(NCCN1C(=O)C2C3C=CC(C3)C2C1=O)N1CCCCC1 (stereo not given) 0.00723
CCOc1ccc(N2CC(C(=O)Nc3cccc(C)c3C)CC2=O)cc1 (stereo not given) 0.00361
CCOC(=O)c1c(C)[nH]c(C(=O)Cn2c(=O)oc3ccccc32)c1C 0.00653
COc1cccc(-n2ccnc2SCC(=O)N2CCc3ccccc32)c1 0.00609
Cc1[nH]c2ccccc2c1Cc1nnc(SCC(=O)NCc2ccco2)o1 0.0061
CCN(CC)CCCNC(=O)c1cn(C)c2ccc(S(=O)(=O)N(C)C)cc2c1=O 0.00615
CC(=O)NCC(=O)N(Cc1ccco1)C1(C(=O)NC2CCCCC2)CCCCC1 0.00597
COc1ccc(NC(=O)C2CCCN(S(=O)(=O)c3cccc4cccnc34)C2)cc1OC (stereo not given) 0.007
O=c1[nH]c(CN2CCN(Cc3ccccc3)CC2)nc2sc3c(c12)CCC3 0.00576
O=C(CC1CCS(=O)(=O)C1)Nc1ccc[nH]c1=O (stereo not given) 0.0024
CCOC(=O)N1CCN(C(=O)CSc2nnc(COc3ccccc3)o2)CC1 0.00595
CC(C)OC(=O)CSc1nnc(-c2ccc(C(C)(C)C)cc2)n1N 0.00343
CCCCn1c(=O)[nH]c(=O)c2c1nc(-c1ccncc1)n2CCOC 0.00406
O=C(NCCC1=CCCCC1)c1cc2c(s1)CS(=O)(=O)C2 0.00559
COc1ccc(N2C(=O)CC(N3CCN(c4ccccc4F)CC3)C2=O)cc1 (stereo not given) 0.00511
CCCN1CC23C=CC(O2)C(C(=O)O)C3C1=O (stereo not given) 0.00688
CCN(CCCNC(=O)COc1cc(=O)n(CC)c2ccccc12)c1ccccc1 0.00565
CN(CC(=O)N1CCCc2c1c(=O)oc1ccc(O)cc21)Cc1ccccc1 0.00473
COc1ccc2[nH]c(=O)c(CNC3CCCCC3)cc2c1 0.00407
CC(=O)N1CCN=C1SCc1c(F)cccc1Cl 0.00565
CN(CCCNC(=O)c1cn(C)c2ccc(S(=O)(=O)N(C)C)cc2c1=O)c1ccccc1 0.00499
Cc1nc2ccc(S(=O)(=O)NCC(=O)N3CCCCC3)cc2s1 0.00708
O=C1CC(C(=O)Nc2ccc(Br)cc2)C2(CCCC2)O1 (stereo not given) 0.00668
CCN(C(=O)c1cc(Cl)ccc1OC)c1ccccc1 0.00295
Fc1cccc(Nc2cc(-n3cccn3)ncn2)c1 0.00508
O=C(COc1ccccc1F)NC1CC1 0.0037
CC(=O)c1ccc(NC2OC(C)C(O)C(O)C2O)cc1 (stereo not given) 0.00391
COc1ccc(N2CCN(C(c3cccs3)c3nnnn3C3CCCC3)CC2)cc1 (stereo not given) 0.00587
C=CCOc1nc2c(c(=O)n(C)c(=O)n2C)n1C 0.00278
COc1ccccc1NC(=O)c1ccc(COc2ccccc2OC)o1 0.00349
CCOc1ccc(N(CC(=O)NCc2cccc(OC)c2)S(=O)(=O)c2c(C)noc2C)cc1 0.00505
CCCCN(C)C(=O)c1ccc(CS(=O)(=O)c2ccccc2C)o1 0.00658
CC(C)Cc1nc(S(=O)(=O)c2ccc(Cl)cc2)c(N2CCOCC2)o1 0.00543
O=C(Cn1nnc(-c2ccc(CN3CCOCC3)cc2)n1)NC1CCCCC1 0.0043
CC(=O)Nc1nc(=S)ss1 0.00751
O=C(NCc1cccnc1)c1ccc2c(c1)OCO2 0.00534
O=C1C(c2ccncc2)=C(O)c2ccccc21 0.00364

From PubChem BioAssay
